Source: PubChem BioAssay (Tox21)
Records with an inconclusive call do not appear. Activity calls are given as the source filed them. Unless noted, the call rests on the fitted dose curve; in most records, active means well fitted curve in the direction sought with a large enough effect in the repeat runs; inconclusive means weak or mixed curves; inactive means no such curve, though single readings can be large; an effect the other way counts as inactive or inconclusive.

Experiments:
[1] = molecular target: Estrogen receptor beta (Homo sapiens) (UniProt Q92731); assay: qHTS assay to identify small molecule agonists of the estrogen receptor beta (ER-beta) signaling pathway (AID 1259377; active means well fitted activation curve with a large enough effect in the signal ratio in the repeat runs, not every such curve was filed as active; the % refers to the signal ratio)
Chain of Estrogen receptor beta (Homo sapiens) (Q92731 whole entry, looked up): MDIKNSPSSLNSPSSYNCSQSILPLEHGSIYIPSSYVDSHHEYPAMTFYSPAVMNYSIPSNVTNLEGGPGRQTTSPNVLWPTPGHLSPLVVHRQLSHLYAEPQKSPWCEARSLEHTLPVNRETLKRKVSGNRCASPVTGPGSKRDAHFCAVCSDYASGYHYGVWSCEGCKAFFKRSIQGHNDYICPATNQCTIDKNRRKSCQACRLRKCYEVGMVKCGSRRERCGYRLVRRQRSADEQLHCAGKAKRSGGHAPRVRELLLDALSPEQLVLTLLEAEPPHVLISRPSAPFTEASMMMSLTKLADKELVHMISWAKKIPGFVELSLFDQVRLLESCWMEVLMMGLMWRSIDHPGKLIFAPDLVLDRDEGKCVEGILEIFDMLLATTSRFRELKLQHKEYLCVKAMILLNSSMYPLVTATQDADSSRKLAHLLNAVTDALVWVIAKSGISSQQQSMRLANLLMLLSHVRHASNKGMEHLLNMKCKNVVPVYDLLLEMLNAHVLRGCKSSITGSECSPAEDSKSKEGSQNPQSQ
In short: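 Reporter cells (HEK293T, ER-beta-UAS-bla) receive compounds or DMSO after a 6 hr pre-incubation. They then incubate 16 hr at 37C/5% CO2, and fluorescence from LiveBLAzer B/G substrate is measured after 2 hours at room temperature.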

[2] = molecular target: Estrogen receptor beta (Homo sapiens) (UniProt Q92731); assay: qHTS assay to identify small molecule antagonists of the estrogen receptor beta (ER-beta) signaling pathway (AID 1259378; active means well fitted inhibition curve with a large enough effect in the signal ratio in the repeat runs, not every such curve was filed as active; the % refers to the signal ratio)
In short: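 Antagonist mode: compounds added to beta-lactamase reporter HEK293T ER-beta-UAS cells stimulated with E2 (1nM final), 16 hr at 37C. LiveBLAzer B/G FRET substrate, 2 hours room temperature, fluorescence read-out.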

[3] = qHTS assay to identify small molecule agonists of the androgen receptor (AR) signaling pathway in the presence of an antagonist - cell viability counter screen (AID 1259379);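 further: MDA-kb2 human breast cancer cells carrying an MMTV luciferase reporter; series mostly up to about 92 µM; nearly all actives have a fitted effect of over 25% in size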
In short: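 Cells: MDA-kb2 (MMTV-luc, AR and GR elements), 3,000/well, 5 hr settle. Added: nilutamide 3.0uM final, then compounds (15 conc.). Incubation: 16 hr, 37C, no CO2. Read-out: CellTiter-Fluor, 1 hr, fluorescence.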

[4] = qHTS assay to identify small molecule agonists of the estrogen receptor beta (ER-beta) signaling pathway - cell viability counter screen (AID 1259380); further: nearly all actives have a fitted effect of over 30% in size
In short: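 HEK293T ER-beta-UAS-bla; 2% CS-FBS; 6 hr pre-plate, 16 hr cpd at 37C/5% CO2; LiveBLAzer read first, then CellTiter-Glo 30 min RT, luminescence.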

[5] = qHTS assay to identify small molecule antagonists of the estrogen receptor beta (ER-beta) signaling pathway - cell viability counter screen (AID 1259382);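 further: HEK293T cells carrying ER-beta-UAS-bla reporter stimulated with estradiol; series mostly up to about 92 µM; nearly all actives have a fitted effect of over 55% in size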
In short: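 Cells: ER-beta-UAS-bla HEK293T, 2,000/well, 2% CS-FBS, 6 hr settle. Cpd + E2 (1nM final), 16 hr, 37C/5% CO2. Bla FRET substrate 2 hr RT, then CellTiter-Glo 30 min RT, luminescence.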

[6] = molecular target: Estrogen receptor (Homo sapiens) (UniProt P03372); assay: qHTS assay to identify small molecule agonists of the estrogen receptor alpha (ER-alpha) signaling pathway in the presence of an antagonist (AID 1259383; calls by dose curve; further: top concentration of the series differs between compounds; nearly all actives have a fitted effect of over 15% in size)
Chain of Estrogen receptor (Homo sapiens) (P03372 whole entry, looked up): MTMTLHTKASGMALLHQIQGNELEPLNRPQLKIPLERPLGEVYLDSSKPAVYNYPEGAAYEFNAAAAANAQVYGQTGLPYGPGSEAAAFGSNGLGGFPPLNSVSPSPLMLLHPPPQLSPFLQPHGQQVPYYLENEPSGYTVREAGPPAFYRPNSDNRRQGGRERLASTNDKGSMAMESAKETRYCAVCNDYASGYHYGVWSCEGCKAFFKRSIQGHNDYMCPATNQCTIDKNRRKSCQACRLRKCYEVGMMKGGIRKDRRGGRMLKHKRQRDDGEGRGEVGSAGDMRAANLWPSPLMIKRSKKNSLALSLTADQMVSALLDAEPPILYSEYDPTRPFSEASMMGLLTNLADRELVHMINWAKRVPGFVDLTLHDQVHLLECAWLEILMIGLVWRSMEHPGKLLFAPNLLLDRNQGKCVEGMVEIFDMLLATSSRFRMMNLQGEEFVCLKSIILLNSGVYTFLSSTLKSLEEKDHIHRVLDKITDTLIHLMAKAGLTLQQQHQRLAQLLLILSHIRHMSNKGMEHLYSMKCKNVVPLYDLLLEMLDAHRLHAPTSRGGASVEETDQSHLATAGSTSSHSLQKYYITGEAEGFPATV
In short: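 VM7Luc4E2, endog. ER-alpha + 4×ERE-luc; charcoal-stripped FBS, phenol red-free, 5 d; 24hr plating; +10.0nM ICI-182,780 (final); cpds 15 conc, 22hr, 37C/5% CO2; ONE-Glo luminescence.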

[7] = qHTS assay to identify small molecule agonists or antagonists of the thyroid stimulating hormone receptor (TSHR) signaling pathway - wild type cell line counter screen (AID 1259384; calls by dose curve)
In short: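 Counter screen in untransfected Hek293: compounds (15-point titration, triplicate) plus phosphodiesterase inhibitor Ro20-1724 added after 18 h plating; 30 min RT. Intracellular cAMP via competitive d2/cryptate immunoassay, 1 h incubation.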

[8] = molecular target: Thyrotropin receptor (Homo sapiens) (UniProt P16473); assay: qHTS assay to identify small molecule antagonists of the thyroid stimulating hormone receptor (TSHR) signaling pathway (AID 1259385; calls by dose curve; further: nearly all actives have a fitted effect of over 20% in size)
Chain of Thyrotropin receptor (Homo sapiens) (P16473 whole entry, looked up): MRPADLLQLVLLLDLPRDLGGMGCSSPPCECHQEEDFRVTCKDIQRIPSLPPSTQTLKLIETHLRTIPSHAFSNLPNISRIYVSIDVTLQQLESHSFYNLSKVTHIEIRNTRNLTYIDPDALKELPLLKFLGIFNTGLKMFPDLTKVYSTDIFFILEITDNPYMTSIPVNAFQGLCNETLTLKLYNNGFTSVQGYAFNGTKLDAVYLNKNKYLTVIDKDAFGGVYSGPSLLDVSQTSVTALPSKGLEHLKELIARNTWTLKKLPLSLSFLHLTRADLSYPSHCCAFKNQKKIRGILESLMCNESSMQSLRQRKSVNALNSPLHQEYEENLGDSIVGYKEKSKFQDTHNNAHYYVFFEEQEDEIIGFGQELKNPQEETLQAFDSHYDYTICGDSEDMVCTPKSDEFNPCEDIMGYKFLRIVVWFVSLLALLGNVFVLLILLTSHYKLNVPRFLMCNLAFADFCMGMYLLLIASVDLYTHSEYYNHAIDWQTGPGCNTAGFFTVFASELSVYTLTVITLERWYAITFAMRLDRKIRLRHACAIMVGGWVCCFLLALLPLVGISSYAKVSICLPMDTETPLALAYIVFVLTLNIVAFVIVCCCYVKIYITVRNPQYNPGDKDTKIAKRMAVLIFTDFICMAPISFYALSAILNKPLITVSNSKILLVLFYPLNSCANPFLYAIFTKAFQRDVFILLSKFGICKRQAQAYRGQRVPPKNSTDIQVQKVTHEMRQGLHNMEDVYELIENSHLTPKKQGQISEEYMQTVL
In short: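 Antagonist mode: compound-treated TSHR-expressing HEK293 cells were stimulated with 1.5 ng/mL TSH (final) in presence of Ro20-1724 for 30 min at RT. HTRF cAMP detection after 1 h; each compound tested at 15 concentrations, triplicate.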

[9] = qHTS assay to identify small molecule agonists of the estrogen receptor alpha (ER-alpha) signaling pathway in the presence of an antagonist - cell viability counter screen (AID 1259386);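 further: series mostly up to about 92 µM; cells exposed to compounds for 22 h at 37 °C before the viability read; nearly all actives have a fitted effect of over 30% in size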
In short: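 VM7Luc4E2, stripped-serum pre-culture 5 d; 24hr plating; +ICI-182,780 10.0nM final; cpds 15 conc, 22hr, 37C/5% CO2; CellTiter-Fluor added at 21hr, fluorescence 1hr later.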

[10] = molecular target: Androgen receptor (Homo sapiens) (UniProt P10275); assay: qHTS assay to identify small molecule agonists of the androgen receptor (AR) signaling pathway in the presence of an antagonist (AID 1259381; calls by dose curve; further: nearly all actives have a fitted effect of over 15% in size)
Chain of Androgen receptor (Homo sapiens) (P10275 whole entry, looked up): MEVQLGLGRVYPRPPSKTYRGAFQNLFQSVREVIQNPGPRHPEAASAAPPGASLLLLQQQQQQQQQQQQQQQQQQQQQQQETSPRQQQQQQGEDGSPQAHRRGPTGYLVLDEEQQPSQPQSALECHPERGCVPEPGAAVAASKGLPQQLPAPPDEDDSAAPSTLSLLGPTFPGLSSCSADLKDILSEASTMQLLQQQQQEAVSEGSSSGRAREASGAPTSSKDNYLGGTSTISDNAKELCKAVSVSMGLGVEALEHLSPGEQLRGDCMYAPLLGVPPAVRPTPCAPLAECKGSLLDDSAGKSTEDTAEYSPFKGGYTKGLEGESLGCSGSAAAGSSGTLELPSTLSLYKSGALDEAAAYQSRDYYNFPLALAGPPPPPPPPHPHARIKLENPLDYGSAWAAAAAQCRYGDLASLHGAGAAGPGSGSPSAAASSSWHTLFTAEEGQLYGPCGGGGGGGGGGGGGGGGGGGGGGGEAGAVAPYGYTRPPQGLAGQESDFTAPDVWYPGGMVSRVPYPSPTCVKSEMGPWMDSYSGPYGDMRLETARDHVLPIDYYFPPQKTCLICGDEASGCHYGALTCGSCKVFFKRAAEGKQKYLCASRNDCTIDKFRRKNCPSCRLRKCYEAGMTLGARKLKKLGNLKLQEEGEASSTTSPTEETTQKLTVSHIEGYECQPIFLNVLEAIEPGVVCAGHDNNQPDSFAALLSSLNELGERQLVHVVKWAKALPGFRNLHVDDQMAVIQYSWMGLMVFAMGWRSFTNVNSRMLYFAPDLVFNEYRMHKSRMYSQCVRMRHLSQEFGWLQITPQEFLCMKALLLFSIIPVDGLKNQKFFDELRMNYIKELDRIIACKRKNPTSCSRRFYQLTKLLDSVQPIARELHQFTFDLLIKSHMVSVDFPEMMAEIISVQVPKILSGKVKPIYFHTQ
In short: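 MDA-kb2 cells, 3,000/well, rested 5hr at 37C/0% CO2 → nilutamide 3.0uM final or buffer → compounds, 15 conc. → 16hr at 37C → ONE-Glo, 30min RT → luminescence.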

Measured: Potency

CC(C)(C)NCC(O)COc1cccc2c1C[C@H](O)[C@H](O)C2 (some centres undefined)
not listed: [10]
inactive: all other assays above

CC(C)C1CCC(C(=O)N[C@H](Cc2ccccc2)C(=O)O)CC1 (some centres undefined)
not listed: [10]
inactive: all other assays above

C[C@H](CS)C(=O)N1CCC[C@H]1C(=O)O
not listed: [6]
inactive: all other assays above

CC1CCC(C(C)CS)CC1S (centres undefined)
not listed: [6]
inactive: all other assays above

CN1C(CSCC(F)(F)F)Nc2cc(Cl)c(S(N)(=O)=O)cc2S1(=O)=O (centres undefined)
not listed: [6]
inactive: all other assays above

O=C(c1ccccc1)C1CCC1
not listed: [10]
inactive: all other assays above

O=[N+]([O-])c1ccc2ncccc2c1
not listed: [10]
inactive: all other assays above

COc1cc(NC(C)CCCN)c2ncccc2c1 (centres undefined)
not listed: [9] | [10]
inactive: all other assays above

Nc1c(Cl)cc(Cl)cc1[N+](=O)[O-]
inactive: all assays above

COc1ccc(C2C(=O)c3ccccc3C2=O)cc1
inactive: [1] | [2] | [3] | [4] | [5]

O=S(=O)(Cl)c1c(Cl)cccc1Cl
inactive: all assays above

CC(C)(C)C(O)/C=C/c1ccc2c(c1)OCO2 (centres undefined)
not listed: [10]
inactive: all other assays above

CCCCOCCOC(=O)c1cccnc1
inactive: all assays above

ClC1=C(Cl)C1(Cl)Cl
not listed: [10]
inactive: all other assays above

COC(OC)OC
not listed: [6] | [10]
inactive: all other assays above

CC1=CC[C@@]23C[C@@H]1C(C)(C)[C@@H]2CC[C@H]3C
not listed: [6] | [10]
inactive: all other assays above

CCN(CC)C(=O)N1CCN(C)CC1
not listed: [6] | [10]
inactive: all other assays above

CC(C)(O)c1coc(S(=O)(=O)NC(=O)Nc2c3c(cc4c2CCC4)CCC3)c1
not listed: [6] | [9] | [10]
inactive: all other assays above

CC(C)COC(=O)COc1cc(Cl)c(Cl)cc1Cl
not listed: [6] | [10]
inactive: all other assays above

CS(=O)(=O)c1ccc([C@@H](C[C@H]2CCC(=O)C2)C(=O)Nc2cnccn2)cc1Cl
not listed: [6] | [10]
inactive: all other assays above

Nc1ccn([C@H]2CS[C@@H](CO)O2)c(=O)n1
not listed: [6] | [10]
inactive: all other assays above

Nc1nc2ccc(OC(F)(F)F)cc2s1
not listed: [6] | [10]
inactive: all other assays above

CC[C@@H](CO)NCCN[C@@H](CC)CO
not listed: [6] | [10]
inactive: all other assays above

CNC1CCCN(c2c(F)cc3c(=O)c(C(=O)O)cn(C4CC4)c3c2OC)C1 (centres undefined)
not listed: [6] | [10]
inactive: all other assays above

CC(=O)OCCC1CCCCC1
inactive: [1] | [2] | [3] | [4] | [5] | [9]
